According to PubChem BioAssay:

test: growth suppression of yeast trafficking mutant, preliminary HTS, modulators of trafficking downstream of Golgi apparatus project, 1536-format plate, OD 615 nm (AID 637); conditions: yeast transport mutant growth, absorbance 615 nm, 18 h; active compounds read high; in the data active = inhibition above about 30%; inactive = the rest

inhibition, inactive:
Cn1c(CCCNC(=O)c2ccccc2)nc2ccccc21 -1.83%
O=C(c1cccn2c(=O)c3cc(Cl)ccc3nc12)N1CCOCC1 -5.32%
Nc1ccc(-c2ccc(N)cc2C(F)(F)F)c(C(F)(F)F)c1 -0.66%
CCOC(=O)c1[nH]c2ccc(Br)cc2c1NC(=O)CNC 8.85%
CCn1nc(NC(=O)c2cccnc2)c2cc3ccccc3nc21 -3.17%
